Measurements as given in PubChem BioAssay (NCATS).
Records with an inconclusive call do not appear. A number with no mark means an inactive call. Calls follow the shape of the dose curve; as a rule, active = well fitted curve in the direction sought with a large enough effect; inconclusive = small, poorly fitted or top-dose-only effect, or another doubt; inactive = no such curve, though single readings can be large or run the other way. Numbered stars: 1 amine (or outer) side, 2 acyl side, 3 side chain; on linkers, the order of the positions; unused ones are H or OH. Bridge positions count the residues as written; N and C are the ends. Square brackets hold non-standard residues; d marks the D form. Peptide text beside a SMILES is read from it. * marks the point of attachment. ξ: configuration not given here. X1 = CCCCCCCCCC(=O)[C@H](C(=O)[*:2])[C@@H]1CNC(=O)[C@@H](N[*:1])CS1; Phe(3R-OH) = O=C([C@@H](N[*:1])[C@H](O[*:3])c1ccccc1)[*:2]; NMeTrp(4-OMe) = CN[C@@H](Cc1c[nH]c2cccc(OC)c12)C(=O)O; ξThr(3R)(O-yl) = C[C@@H](O[*:3])C(N[*:1])C(=O)[*:2]; NMeThr(3ξ) = CN[C@H](C(=O)O)C(C)O; NMeL = CN[C@@H](CC(C)C)C(=O)O; NMeV = CN[C@H](C(=O)O)C(C)C; ξIle = CC[C@H](C)C(N)C(=O)O; Octanoyl = CCCCCCCC(=O)*; ξV = CC(C)C(N)C(=O)O

Assay: HPAF-II 18hr Apoptosis Induction qHTS against the NCATS CANVASS Library (AID 1347360); also: 0% is about no effect
Settings: HPAF-II caspase-3/7 luminescence; series mostly up to 46.1 µM; caspase activation: at the top concentration
Excerpt: Natural products and their derivatives continue to be wellsprings of nascent therapeutic potential. However, many laboratories have limited resources for biological evaluation, leaving their previously isolated or synthesized compounds largely or completely untested. To address this issue, the Canvass library of natural products was assembled (https://tripod.nih.gov/canvass), in collaboration with academic and industry researchers, for quantitative high-throughput screening (qHTS) across a diverse set of cell-based and biochemical assays. The pure (>85% purity by liquid chromatography/mass spectrometry [LC/MS]) Canvass library of 346 natural products were submitted by 45 academic laboratories and companies around the world. We collected pure natural products to circumvent deconvolution and structure elucidation due to time and resource limitations. The library was formatted into 1536-well plates and evaluated in 50 qHTS (in an 11-pnt concentration series) bioassays with broad scope of disease-relevant mechanisms. The resulting data set from 50 different assays was then systematically analyzed to identify overall trends and specific natural products with interesting biological activities. Reported herein are the results of each individual qHTS and their corresponding assay protocol. The Caspase-Glo (R) (Promega) is a homogeneous, luminescent assay that measures caspase activity. The detection substrate contains tetrapeptide sequence DEVD in an "add-mix-measure" format. The reagent generates a luminescent signal produced by a thermostable luciferase. The luminescence is proportional to the amount of caspase activity in the assay reaction. National Center for Advancing Translational Sciences (NCATS), Rockville, MD National Institute of Health (NIH), Bethesda, Maryland
Cancer Cell Apoptosis Assay 1. In a 1536 well, white solid bottom tissue culture plates (Corning 7494), HPAF-II cancer cells in DMEM + 10% FBS + 1% P/S media were dispensed in each well at a final concentration of 500 cells / well (5uL volume) using the Multidrop Combi (Thermo Fisher Scientific) dispenser. 2. Compounds were pin transferred (~23nL volume) via Wako Pin-tool (Wako Automation, Richmond VA) equipped with a 1536 pin head. The assay plates were treated with compounds in a concentration series with a final concentration range of 0.17nM to 103uM. 3. Doxorubicin was used as a control in a 16pnt titration (1mM; 1:2 dilution; 16-points; n = 2; column 3, rows 1 - 32) and was pin transferred via Wako Pin-tool equipped with a 1536 pin head. The final concentration range of doxorubicin is 0.1nM - 4uM. 4. The assay plates were incubated for 18 hours at 37 degrees C/5% CO2/95% Rh. 5. 3uL Caspase-Glo 3/7 (R) (Promega) detection reagent was then added to the assay plates (columns 2 - 48, rows 1 - 32) and incubated at room temperature, covered from light, for 15 min. 6. Luminescence signal was acquired via the ViewLux plate reader (PerkinElmer) using a clear filter, 20 second exposure and 2x binning settings.

SMILES	caspase activation
O=Cc1ccc2n1C[C@@]1(OC2)O[C@H](CO)[C@@H](O)[C@@H]1O	-1.22%
CCCCCCCC(=O)N[C@@H](CC(C)C)C(=O)N[C@H](C=O)CCC(=O)O (Octanoyl-Leu-Glu-aldehyde)	-2.2%
COc1c(O)cc2oc(-c3ccccc3)cc(=O)c2c1O	-7.54%
CN1CCc2cc3c(c4c2[C@H]1[C@@H](O)c1ccccc1-4)OCO3	-3.37%
C[C@@H](CCC[C@]1(C)C(=O)C=C[C@]23C[C@H]4C[C@H](O[C@@]4(C)C2)C31)C(=O)N[C@@H](CO)C(=O)O (stereo not given in full)	0.545%
CC1=CC2=C[C@H](C)C[C@@]23OC(=C(C)C3=O)CC(C)(C)/C=C/C1=O	-6.34%
CCCCCCCCC[C@@H]1C[C@@H]2CC[C@H]3[C@@H](C(=O)OCCCCN=C(N)N)[C@@H](C)N=C(N1)N23	-2.09% [at 27.5 µM]
C/C1=C/[C@@H](C)[C@H](O)C/C=C/CC/C=C/C(=O)O[C@@H]1[C@H](C)C(=O)/C=C/CC1CC(=O)NC(=O)C1	2.45%
COc1ccc2oc3c(OC)c(OC)c(OC)c(OC)c3c(=O)c2c1	4.09% [at 9.19 µM]
O=C1C[C@@H](c2ccc(O)c(-c3c(O)cc(O)c4c3O[C@H](c3ccc(O)cc3)CC4=O)c2)Oc2cc(O)cc(O)c21	-2.34% [at 27.5 µM]
C=C1C(=O)C[C@H]2C[C@@H]1[C@]2(C)CCC=C(C)C	3.58%
C=C[C@@]1(C)CC[C@@H]([C@H](C)C(=O)/C=C/C(C)C)O1	0.876%
CO[C@@H]1C[C@@H](C[C@H]2CC[C@H](C)[C@H]([C@@H](C)C(=O)O)O2)O[C@]2(O[C@](C)([C@H]3CC[C@@](C)([C@@H]4O[C@@H]([C@H]5O[C@](C)(O)[C@H](C)C[C@@H]5C)C[C@@H]4C)O3)C[C@H]2C)[C@@H]1C	5.71%
CC[C@H](C)C(NC(=O)[C@@H](NC)C(C)C)C(=O)NC1C(=O)N(C)[C@@H](C(C)O)C(=O)N[C@@H](C(C)C)C(=O)N(C)[C@@H](CC(C)C)C(=O)NC(C(C)C)C(=O)N(C)[C@@H](C(C)C)C(=O)N(C)[C@@H](Cc2c[nH]c3cccc(OC)c23)C(=O)N[C@@H](C(C)C)C(=O)N[C@@H]([C@H](O)c2ccccc2)C(=O)N[C@@H](C(C)C)C(=O)O[C@@H]1C (stereo partly drawn) (H-[NMeV][ξIle][ξThr(3R)(O-yl)][NMeThr(3ξ)]V[NMeL][ξV][NMeV][NMeTrp(4-OMe)]V[Phe(3R-OH)]V; ester 3-C)	2.56%
C/C=C/C=C/C1(O)C2C=C3C(=O)CC45C(=O)C(O)=C(C)C(=O)C4C1C1(C(=O)C(O)=C(C)C(=O)C351)C2C (stereo not given)	1.96%
Oc1ccc([C@H]2Oc3ccc(/C=C/c4cc(O)cc(O)c4)cc3C2c2cc(O)cc(O)c2)cc1 (stereo not given in full)	3.77%
CC(C)(Br)[C@@H](Cl)C[C@H](Br)[C@](C)(Cl)/C=C/Br	2.15%
CCCCCCCCCC(=O)[C@@H]1C(=O)N[C@@H](CC(C)C)C(=O)N[C@H](C)C(=O)N2CCC[C@H]2C(=O)N[C@@H](C(C)C)C(=O)N[C@H]2CS[C@H]1CNC2=O (cyclo(L[dA]PV[X1]))	-1.19%
C=C1C[C@@]23C=CC(=O)[C@@](C)(CCCC(C)C(=O)O)[C@@H]2C[C@@H]1CC3 (stereo not given in full)	3.13%
COc1ccc2cc(NC(=O)C3=NO[C@H]4[C@H](O)C=C[C@@H](Cl)[C@@]4(O)C3)c(=O)oc2c1OC	-0.839%

SMILES	caspase activation
C[C@@]12C[C@@H](C[C@H]3C(=O)O[C@@H](c4ccoc4)[C@H](OC(=O)c4ccccc4)[C@@H]31)OC2=O	-1.67%
CN1C(=O)C2C(N=CN2C)N(C)C1=O (stereo not given)	2.5%
COc1cc(/C=C/C(=O)O)ccc1O	-0.426%
CCC1=C2CCCN3C(=O)O[C@H]([C@H]1OC(C)=O)[C@H]23	1.62%
Cc1cc(O)cc2oc(C[C@H](C)O)cc(=O)c12	1.32%
C=C[C@]1(C)CC[C@@H]([C@H](C)C(=O)/C=C/C(C)C)O1	2.76%
C=C1C(=O)O[C@H]2C[C@H](C)[C@@H]3CC(=O)C(C)=C3[C@H](O)[C@H]12	6.12%
C=C1C[C@@]23C=CC(=O)[C@@](C)(CCC(=O)Nc4c(O)ccc(C(=O)O)c4O)C2C[C@@H]1CC3 (stereo not given in full)	2.87%
O=c1cc(-c2ccc(O)c(O[C@@H]3O[C@H](CO)[C@@H](O)[C@H](O)[C@H]3O)c2)oc2cc(O[C@@H]3O[C@H](CO)[C@@H](O)[C@H](O)[C@H]3O)cc(O)c12	2.85%
C[C@@]12CCC[C@@](C)(C(=O)O)[C@H]1C[C@@H](O)[C@]13C[C@H]4C[C@H](O[C@@]4(C)C1)[C@@H]23	2.56%
C=C(C)CC[C@H](Cc1c(O)cc(O)c2c1O[C@H](c1ccc(O)cc1O)CC2=O)C(=C)C	3.83%
CO[C@@H]1[C@H](O)[C@@H](C)O[C@@H](OC[C@H]2/C=C/C=C/C(=O)C(C)C[C@H](C)C(O[C@@H]3O[C@H](C)CC4(OC(=O)O[C@@H]4C)C3O)[C@@H](C)/C=C/C(=O)OC2C)[C@@H]1OC (stereo not given in full)	-1.15%
CNc1ccc(Cl)cc1C(=O)OC[C@]1(C)[C@H]2CC[C@]3(C)[C@@H](C[C@@H](OC)[C@H](C)[C@H]3C3=C(O)C(=O)OC3O)[C@]2(C)CC[C@H]1O (stereo not given in full)	-2.51%
COc1cc(/C=C2/C(=O)N(c3ccc(O)cc3C(=O)O)[C@H](c3ccc(O)c(OC)c3)C2C(=O)Nc2ccc(O)cc2C(=O)O)ccc1O (stereo not given in full)	-2.43%
CC1C(=O)C23CCC1C[C@]21O[C@@H]2C(C)(C)C=CC(=O)[C@@]23COC1=O (stereo not given in full)	-1.28%
C=C1C[C@@]23C=CC(=O)[C@@](C)(CCC(=O)Nc4c(O)ccc(C(=O)O)c4O)C2C[C@@H]1C(O)C3 (stereo not given in full)	1.67%
CC1(C)CC[C@]2(C(=O)O)CC[C@]3(C)C(=CC[C@@H]4[C@@]5(C)C[C@@H](O)[C@H](O)C(C)(C)[C@@H]5CC[C@]43C)[C@@H]2C1	2.97%
C=C1[C@H]2CC[C@@]3(C=CC(=O)[C@@](C)(CCC(=O)Nc4c(O)ccc(C(=O)O)c4O)C3C2)[C@H]1O (stereo not given in full)	0.917%
C=C(NC(=O)c1csc(-c2nc3c(cc2O)-c2nc(cs2)C(=O)NC(C(C)O)C(=O)N/C(=C(\C)O)c2nc(cs2)C(=O)NC2c4nc(cs4)C(=O)NC(COC(=O)c4c5c6c(cccc6n4O)COC(=O)[C@@H](OC4C[C@](C)(O)[C@H](N(C)C)[C@H](C)O4)C2OC5)c2nc-3cs2)n1)C(N)=O (stereo not given in full)	4.53%
CN1CC[C@]2(c3cccc4c3N[C@@H]3N(C)CC[C@]43[C@@]34CCN(C)[C@@H]3Nc3ccccc34)c3ccccc3N[C@H]12	0.202%
